Laboratory results from the supplement of paper PMC11732987, “Enantioselective OTUD7B fragment discovery through chemoproteomics screening and high-throughput optimisation” (Communications Chemistry, 2025).
Unmarked numbers belong to inactive results.

Experiments:
Assay in all cases: log2 ratio of Biotin-Ahx-Ub-VS probe labelling (compound/DMSO); higher = less target engagement, active = hit call of the paper (q ≤ 0.05, log2 ratio ≤ -1)
Details in all cases: treatment time: 3 h
[1] = compound: ClCC(=O)NC1CCCc2ccccc12
In short: (§1)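 DUBs in HEK293T lysate were labelled with Biotin-Ahx-Ub-VS (0.5 µM final, 1 h) after a 3 h treatment with compound at 50 or 200 µM or with DMSO, done in triplicate on 495 µg of lysate per sample. NeutrAvidin-enriched proteins were digested with LysC and trypsin and run by diaPASEF LC-MS/MS. Median-normalised label-free quantities gave average base-two log ratios of compound to DMSO by unpaired t-test, restricted to proteins with at least 2 unique peptides.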

[2] = compound: ClCC(=O)NC1CCOc2ccc(Cl)cc12
In short: as §1

[3] = compound: ClCC(=O)NC1CCSc2ccccc12
In short: as §1

[4] = compound: ClCC(=O)N[C@H]1CCCc2ccccc12
In short: as §1

[5] = compound: Fc1ccc(N2CCN(c3nc4c(CN(C(CCl)=O)CC4)cn3)CC2)cc1.Cl.Cl
In short: as §1

USP12 (UniProt O75317)
log2 ratio of Biotin-Ahx-Ub-VS probe labelling ([1]; compound concentration: 50uM): -0.289 | log2 ratio of Biotin-Ahx-Ub-VS probe labelling ([1]; compound concentration: 200uM): -0.199 | log2 ratio of Biotin-Ahx-Ub-VS probe labelling ([2]; compound concentration: 50uM): -0.354 | log2 ratio of Biotin-Ahx-Ub-VS probe labelling ([2]; compound concentration: 200uM): -0.202 | log2 ratio of Biotin-Ahx-Ub-VS probe labelling ([3]; compound concentration: 50uM): -0.191 | log2 ratio of Biotin-Ahx-Ub-VS probe labelling ([3]; compound concentration: 200uM): -0.363 | log2 ratio of Biotin-Ahx-Ub-VS probe labelling ([4]; compound concentration: 50uM): -0.253 | log2 ratio of Biotin-Ahx-Ub-VS probe labelling ([4]; compound concentration: 200uM): -0.148 | log2 ratio of Biotin-Ahx-Ub-VS probe labelling ([5]; compound concentration: 50uM): -0.289 | log2 ratio of Biotin-Ahx-Ub-VS probe labelling ([5]; compound concentration: 200uM): -1.16 (active)

UniProt Q9UGI0
Chain of UniProt Q9UGI0 (Q9UGI0 whole entry): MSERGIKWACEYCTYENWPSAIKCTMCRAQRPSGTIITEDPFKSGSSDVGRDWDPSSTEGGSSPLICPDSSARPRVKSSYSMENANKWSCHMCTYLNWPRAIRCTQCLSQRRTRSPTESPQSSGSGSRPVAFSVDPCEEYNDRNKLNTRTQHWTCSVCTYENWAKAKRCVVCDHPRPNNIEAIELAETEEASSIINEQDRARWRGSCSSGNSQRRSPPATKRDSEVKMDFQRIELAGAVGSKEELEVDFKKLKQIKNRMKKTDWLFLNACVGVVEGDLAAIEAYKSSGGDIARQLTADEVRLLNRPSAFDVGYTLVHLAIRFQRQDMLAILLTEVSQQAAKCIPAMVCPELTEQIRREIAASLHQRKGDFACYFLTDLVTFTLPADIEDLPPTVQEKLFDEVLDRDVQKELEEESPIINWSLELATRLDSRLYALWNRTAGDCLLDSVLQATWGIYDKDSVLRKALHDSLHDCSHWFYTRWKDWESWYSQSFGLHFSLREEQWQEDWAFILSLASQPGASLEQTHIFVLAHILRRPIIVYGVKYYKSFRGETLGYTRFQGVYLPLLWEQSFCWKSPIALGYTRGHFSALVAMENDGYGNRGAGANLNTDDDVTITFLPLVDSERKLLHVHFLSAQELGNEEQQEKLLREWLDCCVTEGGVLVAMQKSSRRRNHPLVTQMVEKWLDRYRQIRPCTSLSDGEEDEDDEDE
log2 ratio of Biotin-Ahx-Ub-VS probe labelling ([1]; compound concentration: 50uM): -0.0757 | log2 ratio of Biotin-Ahx-Ub-VS probe labelling ([1]; compound concentration: 200uM): -0.346 | log2 ratio of Biotin-Ahx-Ub-VS probe labelling ([2]; compound concentration: 50uM): -0.41 | log2 ratio of Biotin-Ahx-Ub-VS probe labelling ([2]; compound concentration: 200uM): -0.0672 | log2 ratio of Biotin-Ahx-Ub-VS probe labelling ([3]; compound concentration: 50uM): -0.265 | log2 ratio of Biotin-Ahx-Ub-VS probe labelling ([3]; compound concentration: 200uM): -0.226 | log2 ratio of Biotin-Ahx-Ub-VS probe labelling ([4]; compound concentration: 50uM): -0.182 | log2 ratio of Biotin-Ahx-Ub-VS probe labelling ([4]; compound concentration: 200uM): -0.337 | log2 ratio of Biotin-Ahx-Ub-VS probe labelling ([5]; compound concentration: 50uM): -0.0659 | log2 ratio of Biotin-Ahx-Ub-VS probe labelling ([5]; compound concentration: 200uM): -0.664

UniProt Q9P2H5
Chain of UniProt Q9P2H5 (Q9P2H5 whole entry): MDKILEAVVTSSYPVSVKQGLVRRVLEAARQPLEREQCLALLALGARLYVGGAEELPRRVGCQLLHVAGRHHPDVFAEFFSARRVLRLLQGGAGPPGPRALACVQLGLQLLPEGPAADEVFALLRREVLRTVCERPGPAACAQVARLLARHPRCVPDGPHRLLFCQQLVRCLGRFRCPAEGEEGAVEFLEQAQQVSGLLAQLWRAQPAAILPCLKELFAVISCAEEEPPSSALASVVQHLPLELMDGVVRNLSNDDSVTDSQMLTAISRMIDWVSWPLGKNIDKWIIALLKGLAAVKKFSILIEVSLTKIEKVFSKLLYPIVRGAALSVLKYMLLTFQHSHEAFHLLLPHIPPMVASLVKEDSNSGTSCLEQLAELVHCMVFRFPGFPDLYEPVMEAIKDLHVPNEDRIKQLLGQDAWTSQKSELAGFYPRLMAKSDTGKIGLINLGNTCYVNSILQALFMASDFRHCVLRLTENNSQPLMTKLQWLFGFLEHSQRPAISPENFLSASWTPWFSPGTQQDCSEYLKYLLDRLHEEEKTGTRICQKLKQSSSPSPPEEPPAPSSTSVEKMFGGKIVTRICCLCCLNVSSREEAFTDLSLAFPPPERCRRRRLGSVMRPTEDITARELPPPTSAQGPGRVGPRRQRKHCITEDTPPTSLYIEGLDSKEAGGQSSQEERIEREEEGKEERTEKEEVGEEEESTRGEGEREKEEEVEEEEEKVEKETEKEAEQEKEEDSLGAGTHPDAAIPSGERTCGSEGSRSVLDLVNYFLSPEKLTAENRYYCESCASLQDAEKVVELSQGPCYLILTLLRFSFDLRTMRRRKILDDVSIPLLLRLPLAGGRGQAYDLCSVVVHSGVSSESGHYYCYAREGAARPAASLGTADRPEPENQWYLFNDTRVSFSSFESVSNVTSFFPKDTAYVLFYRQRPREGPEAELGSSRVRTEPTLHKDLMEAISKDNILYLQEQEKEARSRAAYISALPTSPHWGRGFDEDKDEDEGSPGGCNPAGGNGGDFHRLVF
log2 ratio of Biotin-Ahx-Ub-VS probe labelling ([1]; compound concentration: 50uM): -0.0608 | log2 ratio of Biotin-Ahx-Ub-VS probe labelling ([1]; compound concentration: 200uM): 0.0712 | log2 ratio of Biotin-Ahx-Ub-VS probe labelling ([2]; compound concentration: 50uM): -0.42 | log2 ratio of Biotin-Ahx-Ub-VS probe labelling ([2]; compound concentration: 200uM): -0.205 | log2 ratio of Biotin-Ahx-Ub-VS probe labelling ([3]; compound concentration: 50uM): 0.0602 | log2 ratio of Biotin-Ahx-Ub-VS probe labelling ([3]; compound concentration: 200uM): -0.0405 | log2 ratio of Biotin-Ahx-Ub-VS probe labelling ([4]; compound concentration: 50uM): -0.178 | log2 ratio of Biotin-Ahx-Ub-VS probe labelling ([4]; compound concentration: 200uM): -0.0371 | log2 ratio of Biotin-Ahx-Ub-VS probe labelling ([5]; compound concentration: 50uM): -0.262 | log2 ratio of Biotin-Ahx-Ub-VS probe labelling ([5]; compound concentration: 200uM): -1.08 (active)

YOD1 (UniProt Q5VVQ6)
Chain of UniProt Q5VVQ6 (Q5VVQ6 whole entry): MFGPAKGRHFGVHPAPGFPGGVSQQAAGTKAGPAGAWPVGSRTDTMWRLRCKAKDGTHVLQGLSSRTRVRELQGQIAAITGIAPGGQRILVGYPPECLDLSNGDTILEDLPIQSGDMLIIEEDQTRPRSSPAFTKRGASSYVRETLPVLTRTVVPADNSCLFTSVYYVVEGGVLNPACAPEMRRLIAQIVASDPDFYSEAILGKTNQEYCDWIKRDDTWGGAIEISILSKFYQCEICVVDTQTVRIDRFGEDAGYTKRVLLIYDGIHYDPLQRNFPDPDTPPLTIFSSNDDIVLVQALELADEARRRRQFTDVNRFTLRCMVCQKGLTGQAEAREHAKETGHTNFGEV
log2 ratio of Biotin-Ahx-Ub-VS probe labelling ([1]; compound concentration: 50uM): -0.158 | log2 ratio of Biotin-Ahx-Ub-VS probe labelling ([1]; compound concentration: 200uM): 0.159 | log2 ratio of Biotin-Ahx-Ub-VS probe labelling ([2]; compound concentration: 50uM): -0.167 | log2 ratio of Biotin-Ahx-Ub-VS probe labelling ([2]; compound concentration: 200uM): -0.318 | log2 ratio of Biotin-Ahx-Ub-VS probe labelling ([3]; compound concentration: 50uM): 0.161 | log2 ratio of Biotin-Ahx-Ub-VS probe labelling ([3]; compound concentration: 200uM): -0.174 | log2 ratio of Biotin-Ahx-Ub-VS probe labelling ([4]; compound concentration: 50uM): 0.362 | log2 ratio of Biotin-Ahx-Ub-VS probe labelling ([4]; compound concentration: 200uM): -0.265 | log2 ratio of Biotin-Ahx-Ub-VS probe labelling ([5]; compound concentration: 50uM): 0.0837 | log2 ratio of Biotin-Ahx-Ub-VS probe labelling ([5]; compound concentration: 200uM): -0.394

FAM105A (UniProt Q9NUU6)
log2 ratio of Biotin-Ahx-Ub-VS probe labelling ([1]; compound concentration: 50uM): -0.0884 | log2 ratio of Biotin-Ahx-Ub-VS probe labelling ([1]; compound concentration: 200uM): -0.0754 | log2 ratio of Biotin-Ahx-Ub-VS probe labelling ([2]; compound concentration: 50uM): -0.148 | log2 ratio of Biotin-Ahx-Ub-VS probe labelling ([2]; compound concentration: 200uM): -0.0677 | log2 ratio of Biotin-Ahx-Ub-VS probe labelling ([3]; compound concentration: 50uM): 0.0795 | log2 ratio of Biotin-Ahx-Ub-VS probe labelling ([3]; compound concentration: 200uM): -0.0897 | log2 ratio of Biotin-Ahx-Ub-VS probe labelling ([4]; compound concentration: 50uM): 0.0155 | log2 ratio of Biotin-Ahx-Ub-VS probe labelling ([4]; compound concentration: 200uM): -0.0104 | log2 ratio of Biotin-Ahx-Ub-VS probe labelling ([5]; compound concentration: 50uM): 0.239 | log2 ratio of Biotin-Ahx-Ub-VS probe labelling ([5]; compound concentration: 200uM): -0.443

PSMD7 (UniProt P51665)
log2 ratio of Biotin-Ahx-Ub-VS probe labelling ([1]; compound concentration: 50uM): -5.4 | log2 ratio of Biotin-Ahx-Ub-VS probe labelling ([1]; compound concentration: 200uM): -0.933 | log2 ratio of Biotin-Ahx-Ub-VS probe labelling ([2]; compound concentration: 50uM): -1.46 | log2 ratio of Biotin-Ahx-Ub-VS probe labelling ([2]; compound concentration: 200uM): 0.606 | log2 ratio of Biotin-Ahx-Ub-VS probe labelling ([3]; compound concentration: 50uM): 0.408 | log2 ratio of Biotin-Ahx-Ub-VS probe labelling ([3]; compound concentration: 200uM): 0.0589 | log2 ratio of Biotin-Ahx-Ub-VS probe labelling ([4]; compound concentration: 50uM): 1.77 | log2 ratio of Biotin-Ahx-Ub-VS probe labelling ([4]; compound concentration: 200uM): 0.0535 | log2 ratio of Biotin-Ahx-Ub-VS probe labelling ([5]; compound concentration: 50uM): -0.177 | log2 ratio of Biotin-Ahx-Ub-VS probe labelling ([5]; compound concentration: 200uM): -1.73

USP24 (UniProt Q9UPU5)
log2 ratio of Biotin-Ahx-Ub-VS probe labelling ([1]; compound concentration: 50uM): -0.0627 | log2 ratio of Biotin-Ahx-Ub-VS probe labelling ([1]; compound concentration: 200uM): -0.259 | log2 ratio of Biotin-Ahx-Ub-VS probe labelling ([2]; compound concentration: 50uM): -0.0337 | log2 ratio of Biotin-Ahx-Ub-VS probe labelling ([2]; compound concentration: 200uM): -0.691 | log2 ratio of Biotin-Ahx-Ub-VS probe labelling ([3]; compound concentration: 50uM): 0.0214 | log2 ratio of Biotin-Ahx-Ub-VS probe labelling ([3]; compound concentration: 200uM): -0.445 | log2 ratio of Biotin-Ahx-Ub-VS probe labelling ([4]; compound concentration: 50uM): 0.184 | log2 ratio of Biotin-Ahx-Ub-VS probe labelling ([4]; compound concentration: 200uM): -0.614 | log2 ratio of Biotin-Ahx-Ub-VS probe labelling ([5]; compound concentration: 50uM): -0.726 | log2 ratio of Biotin-Ahx-Ub-VS probe labelling ([5]; compound concentration: 200uM): -2.07 (active)

USP42 (UniProt Q9H9J4)
Chain of UniProt Q9H9J4 (Q9H9J4 whole entry): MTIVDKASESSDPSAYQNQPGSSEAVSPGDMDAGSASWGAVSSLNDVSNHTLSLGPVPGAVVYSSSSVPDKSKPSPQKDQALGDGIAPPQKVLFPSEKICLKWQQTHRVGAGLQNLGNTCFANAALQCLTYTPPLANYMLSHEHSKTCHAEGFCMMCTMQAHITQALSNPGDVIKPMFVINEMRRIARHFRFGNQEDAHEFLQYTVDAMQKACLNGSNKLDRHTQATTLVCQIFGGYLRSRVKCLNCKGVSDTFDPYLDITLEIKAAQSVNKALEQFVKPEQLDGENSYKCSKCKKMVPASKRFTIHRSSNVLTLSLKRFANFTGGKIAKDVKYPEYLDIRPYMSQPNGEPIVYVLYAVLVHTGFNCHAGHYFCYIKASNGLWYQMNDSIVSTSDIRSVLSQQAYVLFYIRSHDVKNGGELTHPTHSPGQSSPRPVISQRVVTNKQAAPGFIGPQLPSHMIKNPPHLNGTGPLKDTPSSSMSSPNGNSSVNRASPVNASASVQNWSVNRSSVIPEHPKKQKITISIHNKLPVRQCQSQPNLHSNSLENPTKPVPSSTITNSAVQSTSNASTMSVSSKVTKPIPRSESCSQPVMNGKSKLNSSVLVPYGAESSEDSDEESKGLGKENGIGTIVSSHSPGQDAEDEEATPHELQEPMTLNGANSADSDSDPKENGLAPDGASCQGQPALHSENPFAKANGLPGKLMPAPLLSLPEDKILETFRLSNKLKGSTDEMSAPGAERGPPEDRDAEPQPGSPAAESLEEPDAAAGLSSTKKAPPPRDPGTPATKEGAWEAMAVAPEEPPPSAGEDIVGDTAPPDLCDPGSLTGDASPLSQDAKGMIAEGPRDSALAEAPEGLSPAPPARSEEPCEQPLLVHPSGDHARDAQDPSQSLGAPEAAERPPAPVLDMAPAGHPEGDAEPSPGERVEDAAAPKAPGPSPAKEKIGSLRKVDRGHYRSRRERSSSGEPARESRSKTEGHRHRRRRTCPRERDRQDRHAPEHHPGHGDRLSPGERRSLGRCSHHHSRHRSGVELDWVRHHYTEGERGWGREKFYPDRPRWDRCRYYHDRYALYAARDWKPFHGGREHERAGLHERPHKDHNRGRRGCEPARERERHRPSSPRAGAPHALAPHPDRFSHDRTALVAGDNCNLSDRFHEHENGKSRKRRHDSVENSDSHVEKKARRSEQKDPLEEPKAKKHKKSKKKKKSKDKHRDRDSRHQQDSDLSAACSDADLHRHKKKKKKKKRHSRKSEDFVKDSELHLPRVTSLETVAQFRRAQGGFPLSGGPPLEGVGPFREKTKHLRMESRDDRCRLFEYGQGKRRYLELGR
log2 ratio of Biotin-Ahx-Ub-VS probe labelling ([1]; compound concentration: 50uM): 0.113 | log2 ratio of Biotin-Ahx-Ub-VS probe labelling ([1]; compound concentration: 200uM): 0.286 | log2 ratio of Biotin-Ahx-Ub-VS probe labelling ([2]; compound concentration: 50uM): -0.00469 | log2 ratio of Biotin-Ahx-Ub-VS probe labelling ([2]; compound concentration: 200uM): 0.132 | log2 ratio of Biotin-Ahx-Ub-VS probe labelling ([3]; compound concentration: 50uM): 0.137 | log2 ratio of Biotin-Ahx-Ub-VS probe labelling ([3]; compound concentration: 200uM): 0.26 | log2 ratio of Biotin-Ahx-Ub-VS probe labelling ([4]; compound concentration: 50uM): -0.0967 | log2 ratio of Biotin-Ahx-Ub-VS probe labelling ([4]; compound concentration: 200uM): 0.0714 | log2 ratio of Biotin-Ahx-Ub-VS probe labelling ([5]; compound concentration: 50uM): -0.0766 | log2 ratio of Biotin-Ahx-Ub-VS probe labelling ([5]; compound concentration: 200uM): 0.241

USP4 (UniProt Q13107)
Chain of UniProt Q13107 (Q13107 whole entry): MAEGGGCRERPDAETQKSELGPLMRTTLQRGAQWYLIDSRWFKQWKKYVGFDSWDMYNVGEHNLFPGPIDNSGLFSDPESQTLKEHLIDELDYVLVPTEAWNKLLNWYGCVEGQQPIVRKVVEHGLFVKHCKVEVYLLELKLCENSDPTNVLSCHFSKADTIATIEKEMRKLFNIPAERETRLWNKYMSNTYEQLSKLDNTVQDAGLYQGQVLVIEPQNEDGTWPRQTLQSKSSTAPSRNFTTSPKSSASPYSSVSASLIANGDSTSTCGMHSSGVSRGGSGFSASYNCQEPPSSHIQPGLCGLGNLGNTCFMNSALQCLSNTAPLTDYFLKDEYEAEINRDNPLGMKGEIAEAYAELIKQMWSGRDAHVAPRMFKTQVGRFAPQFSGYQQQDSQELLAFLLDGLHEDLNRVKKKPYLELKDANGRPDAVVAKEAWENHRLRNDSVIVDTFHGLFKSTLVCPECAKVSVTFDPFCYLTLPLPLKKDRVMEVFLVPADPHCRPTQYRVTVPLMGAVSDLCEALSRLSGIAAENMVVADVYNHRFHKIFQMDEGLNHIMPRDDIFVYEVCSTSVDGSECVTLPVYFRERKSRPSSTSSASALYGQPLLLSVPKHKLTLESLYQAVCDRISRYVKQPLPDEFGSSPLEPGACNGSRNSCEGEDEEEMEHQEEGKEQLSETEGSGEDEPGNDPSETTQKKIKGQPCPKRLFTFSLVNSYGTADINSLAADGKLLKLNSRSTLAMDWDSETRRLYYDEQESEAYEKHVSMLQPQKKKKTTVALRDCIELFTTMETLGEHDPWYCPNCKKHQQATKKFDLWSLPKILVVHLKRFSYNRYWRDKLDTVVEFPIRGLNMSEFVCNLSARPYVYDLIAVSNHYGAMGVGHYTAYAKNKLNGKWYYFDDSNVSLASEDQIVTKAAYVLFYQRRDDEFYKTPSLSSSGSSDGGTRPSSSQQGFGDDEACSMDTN
log2 ratio of Biotin-Ahx-Ub-VS probe labelling ([1]; compound concentration: 50uM): 0.337 | log2 ratio of Biotin-Ahx-Ub-VS probe labelling ([1]; compound concentration: 200uM): -0.155 | log2 ratio of Biotin-Ahx-Ub-VS probe labelling ([2]; compound concentration: 50uM): -0.21 | log2 ratio of Biotin-Ahx-Ub-VS probe labelling ([2]; compound concentration: 200uM): 0.596 | log2 ratio of Biotin-Ahx-Ub-VS probe labelling ([3]; compound concentration: 50uM): -0.0317 | log2 ratio of Biotin-Ahx-Ub-VS probe labelling ([3]; compound concentration: 200uM): -0.104 | log2 ratio of Biotin-Ahx-Ub-VS probe labelling ([4]; compound concentration: 50uM): -0.54 | log2 ratio of Biotin-Ahx-Ub-VS probe labelling ([4]; compound concentration: 200uM): -0.195 | log2 ratio of Biotin-Ahx-Ub-VS probe labelling ([5]; compound concentration: 50uM): -0.32 | log2 ratio of Biotin-Ahx-Ub-VS probe labelling ([5]; compound concentration: 200uM): 0.659

MINDY4 (UniProt Q4G0A6)
log2 ratio of Biotin-Ahx-Ub-VS probe labelling ([1]; compound concentration: 50uM): 0.639 | log2 ratio of Biotin-Ahx-Ub-VS probe labelling ([1]; compound concentration: 200uM): -0.0583 | log2 ratio of Biotin-Ahx-Ub-VS probe labelling ([2]; compound concentration: 50uM): -0.0698 | log2 ratio of Biotin-Ahx-Ub-VS probe labelling ([2]; compound concentration: 200uM): 0.0712 | log2 ratio of Biotin-Ahx-Ub-VS probe labelling ([3]; compound concentration: 50uM): 0.832 | log2 ratio of Biotin-Ahx-Ub-VS probe labelling ([3]; compound concentration: 200uM): -0.691 | log2 ratio of Biotin-Ahx-Ub-VS probe labelling ([4]; compound concentration: 50uM): 0.216 | log2 ratio of Biotin-Ahx-Ub-VS probe labelling ([4]; compound concentration: 200uM): 0.204 | log2 ratio of Biotin-Ahx-Ub-VS probe labelling ([5]; compound concentration: 50uM): 0.258 | log2 ratio of Biotin-Ahx-Ub-VS probe labelling ([5]; compound concentration: 200uM): 0.516

USP22 (UniProt Q9UPT9)
Chain of UniProt Q9UPT9 (Q9UPT9 whole entry): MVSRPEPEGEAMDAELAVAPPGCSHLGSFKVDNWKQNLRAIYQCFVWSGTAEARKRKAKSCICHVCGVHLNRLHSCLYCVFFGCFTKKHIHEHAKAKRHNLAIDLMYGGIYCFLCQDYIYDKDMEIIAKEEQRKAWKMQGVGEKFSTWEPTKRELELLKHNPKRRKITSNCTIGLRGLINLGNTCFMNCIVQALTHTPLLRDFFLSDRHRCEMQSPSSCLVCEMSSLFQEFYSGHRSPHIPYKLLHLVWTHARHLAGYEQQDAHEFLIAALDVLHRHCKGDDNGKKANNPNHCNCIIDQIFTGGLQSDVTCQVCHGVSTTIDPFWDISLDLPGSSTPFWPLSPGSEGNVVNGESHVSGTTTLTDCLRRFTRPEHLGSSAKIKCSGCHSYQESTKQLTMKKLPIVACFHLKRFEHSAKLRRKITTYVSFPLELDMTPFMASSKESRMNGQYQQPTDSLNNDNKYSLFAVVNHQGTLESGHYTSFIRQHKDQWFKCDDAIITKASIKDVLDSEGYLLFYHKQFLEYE
log2 ratio of Biotin-Ahx-Ub-VS probe labelling ([1]; compound concentration: 50uM): -0.085 | log2 ratio of Biotin-Ahx-Ub-VS probe labelling ([1]; compound concentration: 200uM): -0.0777 | log2 ratio of Biotin-Ahx-Ub-VS probe labelling ([2]; compound concentration: 50uM): -0.0691 | log2 ratio of Biotin-Ahx-Ub-VS probe labelling ([2]; compound concentration: 200uM): -0.277 | log2 ratio of Biotin-Ahx-Ub-VS probe labelling ([3]; compound concentration: 50uM): 0.136 | log2 ratio of Biotin-Ahx-Ub-VS probe labelling ([3]; compound concentration: 200uM): -0.123 | log2 ratio of Biotin-Ahx-Ub-VS probe labelling ([4]; compound concentration: 50uM): 0.101 | log2 ratio of Biotin-Ahx-Ub-VS probe labelling ([4]; compound concentration: 200uM): -0.302 | log2 ratio of Biotin-Ahx-Ub-VS probe labelling ([5]; compound concentration: 50uM): -0.16 | log2 ratio of Biotin-Ahx-Ub-VS probe labelling ([5]; compound concentration: 200uM): -0.168

PRPF8 (UniProt Q6P2Q9)
log2 ratio of Biotin-Ahx-Ub-VS probe labelling ([1]; compound concentration: 50uM): -0.0294 | log2 ratio of Biotin-Ahx-Ub-VS probe labelling ([1]; compound concentration: 200uM): -0.0682 | log2 ratio of Biotin-Ahx-Ub-VS probe labelling ([2]; compound concentration: 50uM): -0.217 | log2 ratio of Biotin-Ahx-Ub-VS probe labelling ([2]; compound concentration: 200uM): -0.0207 | log2 ratio of Biotin-Ahx-Ub-VS probe labelling ([3]; compound concentration: 50uM): 0.0298 | log2 ratio of Biotin-Ahx-Ub-VS probe labelling ([3]; compound concentration: 200uM): -0.0215 | log2 ratio of Biotin-Ahx-Ub-VS probe labelling ([4]; compound concentration: 50uM): 0.0787 | log2 ratio of Biotin-Ahx-Ub-VS probe labelling ([4]; compound concentration: 200uM): -0.0553 | log2 ratio of Biotin-Ahx-Ub-VS probe labelling ([5]; compound concentration: 50uM): -0.0417 | log2 ratio of Biotin-Ahx-Ub-VS probe labelling ([5]; compound concentration: 200uM): -0.137
